Screening results deposited in PubChem BioAssay by The Scripps Research Institute Molecular Screening Center.
TEAD-YAP block – TEAD-YAP interaction inhibition, primary screen, TEAD-YAP interaction inhibitor project, luminescence, HEK-TIYL cells | TEAD-Gal4/YAP UAS-luciferase luminescence | inhibition, % at 9.12 µM | hit rate 1.4% among 640,000 | AID 1259422, 2018; in the data active = inhibition above about 32%;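 note: 0% = median of test compound wells and 100% = reference inhibitor wells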
FBW7 act – FBW7 E3 ligase activators, primary screen, biochemical, AlphaScreen, human; AlphaScreen FBW7–phospho-cyclin E peptide binding, activator screen; normalized activity (activation), % at 26.1 µM; F-box/WD repeat-containing protein 7 (Homo sapiens), Q969H0; hit rate 0.13% among 650,000; in the data active = normalized activity above about 1.9%;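 note: purified mutant Fbw7 with reduced substrate affinity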
MITF inh – MITF inhibitors, primary screen, biochemical, AlphaScreen, human; AlphaScreen MITF homodimerization, bead proximity signal; inhibition, % at 2.6 µM; hit rate 0.91% among 650,000; AID 1259374, 2018; in the data active = inhibition above about 50%;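 note: 0% = vehicle wells with protein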
GPR151 ag – activators of human GPR151, primary screen, cell-based, PathHunter beta-arrestin, luminescence | hit rate 1% among 650,000 | AID 1508602, 2020 | G-protein coupled receptor 151 (Homo sapiens), Q8TDV0 | PathHunter beta-arrestin GPR151 cells | activation, % at 11.2 µM; in the data active = activation above about 4.9%;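 note: 0% = median of compound wells and 100% = cells with positive control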
GPR151 confirm – GPR151 activators, triplicate retest, confirmation, cell-based, PathHunter beta-arrestin, luminescence; GPR151 PathHunter beta-arrestin cells, 90 min; % of EA-reagent control over plate median; 6,700 tested, under 10 active; shares compounds with GPR151 ag; activation, % at 11.2 µM;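 active = mean percent activation across replicates above the confirmation screen cutoff of 4.91%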
GPR119 counter – GPR119 activators in beta-arrestin cells, counter-screen for GPR151 activator project, cell-based, PathHunter beta-arrestin, luminescence, triplicate | shares compounds with GPR151 ag | 90 min; 0 = compound-well median, 100 = enzyme-acceptor control | activation, % at 11.2 µM | AID 1508611, 2020 | hit rate 0.3% among 6,700;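 active = mean percent activation in the counterscreen above 29.09%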;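 note: counterscreen on off-target GPR119 to flag nonselective hits from the GPR151 activator screen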
Target sequence (Q8TDV5 whole entry, looked up): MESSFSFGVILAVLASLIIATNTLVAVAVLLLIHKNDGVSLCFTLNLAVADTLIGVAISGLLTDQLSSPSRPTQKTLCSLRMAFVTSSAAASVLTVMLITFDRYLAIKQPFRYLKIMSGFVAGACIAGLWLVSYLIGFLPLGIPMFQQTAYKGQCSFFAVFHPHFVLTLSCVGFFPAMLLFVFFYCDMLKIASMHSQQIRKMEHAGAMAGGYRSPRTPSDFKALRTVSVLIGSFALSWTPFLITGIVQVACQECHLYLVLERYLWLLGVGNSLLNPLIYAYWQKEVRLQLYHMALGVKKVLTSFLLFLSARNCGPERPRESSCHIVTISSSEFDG
Starred values were filed as active, the others as inactive; nt = no result shown; ! = not confirmed by another sample. The list is not random: actives were taken first. Their share in the collection is about 3.4%.

SMILES | TEAD-YAP block | FBW7 act | MITF inh | GPR151 ag | GPR151 confirm | GPR119 counter
CCOc1ccc(NC(=O)CSc2nc3ccccc3c(=O)n2CCCN2CCCC2=O)cc1 | -1.0 | -0.1 | 3.0 | -1.7 | nt | nt
CCNS(=O)(=O)c1ccc(CCC(=O)NC2CC2)cc1 | -11.8 | 0.1 | 11.4 | 6.7* | 0.3 | 10.2
O=C(Cc1cccc2ccccc12)Nc1nnc(-c2ccc(Cl)s2)o1 | -3.1 | -0.1 | -6.1 | 5.1* | 1.1 | 7.6
O=C(Nc1ccccn1)c1ccccc1Cl | -21.1 | -0.1 | -2.0 | 6.0* | -1.4 | -17.1
Cc1ccc(C2C3=C(Nc4c2c(=O)[nH]c(=O)n4C)c2ccccc2C3=O)cc1 (stereo not given) | 0.7 | -0.1 | -2.0 | -0.7 | nt | nt
CSc1cccc(NS(=O)(=O)c2ccc3c(c2)OCCN3C)c1 | 18.7 | -0.2 | 0.6 | 5.0* | 0.4 | 6.4
CCOc1cc(C)c(S(=O)(=O)N2CC(C)OC(C)C2)cc1C (stereo not given) | -3.1 | 0.0 | 12.6 | 0.5 | nt | nt
CSc1cccc(NC(=O)CSc2nnc(Cc3ccccc3)o2)c1 | 0.2 | 1.1 | 15.8 | -2.0 | nt | nt
CC(C(=O)O)c1ccc(CC2CCCC2=O)cc1 (stereo not given) | 4.4 | 0.0 | 4.5 | 6.7*! | -0.1 | 0.6
CCn1ccnc1CN(C)c1nc2nonc2nc1N1CCCCCC1 | 1.6 | 0.5 | 21.7 | -0.6 | nt | nt
CC(=O)c1ccc(NC(=S)NC(=O)c2ccccc2F)cc1 | -67.4 | 0.0 | 12.1 | 14.8* | 0.0 | 4.8
Cc1[nH]c2ccc(CNC(=O)Nc3ccc(F)cc3F)cc2c1C | 5.6 | 0.0 | 6.2 | 5.9* | -0.6 | -6.3
NS(=O)(=O)c1ccc(CCNC(=O)c2ccccc2Oc2ccccc2)cc1 | -0.9 | -0.7 | -7.7 | 6.7* | -0.7 | -3.5
O=C1COc2ccc(C(=O)COC(=O)c3cc(=O)c4ccccc4o3)cc2N1 | -0.8 | -0.1 | 4.7 | 0.5 | nt | nt
CN(Cc1ccncc1)Cc1nnc(SCCCO)n1-c1cccc(Cl)c1 | -2.8 | -0.1 | 2.6 | -1.4 | nt | nt
CCOc1ccccc1NC(=O)COC(=O)c1cc(Cl)ccc1[N+](=O)[O-] | -1.3 | -0.1 | -10.2 | -0.8 | nt | nt
O=C(Nc1ccccc1)c1ccccc1Nc1ccnc(Nc2ccc(N3CCOCC3)cc2)c1 | 8.5 | -0.5 | 10.1 | 0.1 | nt | nt
Cc1ccc(NC(=O)NC(=O)c2cccc(Cn3cc(C(F)(F)F)ccc3=O)c2)nc1 | -13.3 | -0.1 | 6.5 | 3.9 | nt | nt
O=C(c1ccco1)N1CCN(C(=S)NCC2CCCO2)CC1 (stereo not given) | 9.4 | 0.2 | -9.8 | 6.4* | 0.0 | -2.0
O=S(=O)(Nc1ccc(Cl)cc1F)c1cnc[nH]1 | -11.4 | 0.1 | 2.7 | 10.7* | 0.5 | 12.3
Cc1sc2nc(SCC(=O)N3CCC(C)CC3)[nH]c(=O)c2c1C | -4.3 | 0.3 | -3.5 | 0.8 | nt | nt
COc1ccc(CC2(CCC(=O)N[C@H](C)c3ccc(OC)cc3)CCC(=O)N2)cc1 (stereo not given in full) | 6.7 | -0.1 | -4.2 | 5.1* | -0.9 | -6.7
CCN(CCN(C)C)Cc1cc(OC)c(OC)cc1[N+](=O)[O-] | -5.3 | 0.1 | 24.2 | 5.3* | -0.1 | -6.0
Cc1c(C(=O)NC(C)C)sc2ncn(CC(=O)N3CCCCC3C)c(=O)c12 (stereo not given) | 0.2 | -0.1 | 6.6 | 0.1 | nt | nt
O=C(CNC(=O)c1cc(N2CCOCC2)ccn1)Nc1ccc(F)c(F)c1F | -3.5 | 0.2 | 10.8 | 5.0* | -0.6 | -1.8
O=C(NCCSC1CCCCC1)Nc1ccccc1 | 0.7 | -0.1 | -10.4 | 5.1* | -1.0 | -17.9
Cc1ccc(C)n1-c1ccccc1C(=O)O | 0.2 | -2.2 | 0.8 | 0.3 | nt | nt
CC(C)(C)c1ccc(C(=O)Nc2ccc(S(=O)(=O)Nc3nccs3)cc2)cc1 | -5.9 | -0.1 | -4.7 | 0.7 | nt | nt
